Screening data (PubChem)
ATXN2 expr inh = Primary qHTS for Inhibitors of ATXN expression; hit rate 0.72% among 360,000; Potency, µM (highest dose often 57 µM), for the others: at the highest dose activity change, negative = inhibition, hits mostly inhibitors; HEK-293 ATXN2-luciferase reporter, luminescence, 24 h; AID 1745845, 2022; also: % is scaled to controls: 0 for no effect and ±100 for the full control effect; nearly all actives have a fitted effect of over 55% in size
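qHTS (up to 57 uM final) was run with 24 h compound exposure of reporter cells at 37 °C. Each well was multiplexed: SteadyGlo luminescence measured ATXN2-luciferase expression after a fluorogenic Gly-Phe-AFC viability readout (25 uM final).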
KB-3-1 tox = qHTS assay for MDR1-selective chemotherapeutics: Primary screen using the parental adenocarcinoma cell KB-3-1 | KB-3-1 viability, CellTiter-Glo ATP luminescence, 72 h | Potency, µM (series often up to 46.1 µM), most hits filed as cytotoxic | hit rate 1.4% among 400,000 | AID 1347075, 2019; also: % is scaled to controls: 0 for no effect and ±100 for the full control effect; nearly all actives have a fitted effect of over 60% in size
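Viability of parental KB-3-1 cells, measured by CellTiter-Glo luminescence, followed a 72 h incubation at 37 °C with pinned compounds in phenol-red-free DMEM containing 10% FBS.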
HT1080-NT tox = qHTS for induction of synthetic lethality in tumor cells producing 2HG: qHTS for the HT-1080-NT fibrosarcoma cell line; Potency, µM (top dose mostly 46.1 µM), without a hit: at the highest dose activity, negative = less viability, actives largely listed as cytotoxic; hit rate 1.6% among 360,000; HT-1080-NT fibrosarcoma viability, CellTiter-Glo ATP luminescence, 48 h; AID 686970, 2013;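 also: NT is the 2HG producing partner of a matched IDH1 knockdown line; 0% = DMSO-treated cells and -100% = media-only wells without cells; nearly all actives have a fitted effect of over 55% in size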
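A 48-hour cytotoxicity screen used HT-1080-NT cells plated 2 hours before compound delivery. ATP-based CellTiter-Glo luminescence measured viability, normalized to DMSO and no-cell controls.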
KB-V1 cytotox = qHTS assay for MDR1-selective chemotherapeutics: Primary screen using the drug-selected MDR subline cells KB-V1; KB-V1 MDR cells viability, CellTiter-Glo, 72 h; Potency, µM (highest dose often 46.1 µM), hits mostly cytotoxic; hit rate 3.4% among 400,000; also: % is scaled to controls: 0 for no effect and ±100 for the full control effect; nearly all actives have a fitted effect of over 60% in size
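Readout: CellTiter-Glo luminescence, 10 min after addition. Cells: KB-V1 MDR subline, 72 h at 37 degrees C with compound. Analysis: corrected, normalized data fitted to concentration-effect curves.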
S2 tox = Viability Counterscreen for Primary qHTS for Inhibitors of ATXN expression; S2 cells (HEK-293 line with an ATXN2-luciferase reporter) viability, CellTiter-Fluor protease fluorescence, 24 h; AID 651635, 2014; Potency, µM (highest dose often 56.7 µM), actives largely listed as cytotoxic; hit rate 0.49% among 400,000; also: nearly all actives have a fitted effect of over 40% in size
HT1080 IDH1KD tx = qHTS for induction of synthetic lethality in tumor cells producing 2HG: qHTS for the HT-1080-IDH1KD cell line | AID 686971, 2013 | Potency, µM (series often up to 46.1 µM), inactives show top-dose activity, negative = toxicity, usual class: cytotoxic | hit rate 2% among 360,000 | HT-1080 IDH1 knockdown viability, ATP luminescence, 48 h;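 also: 0% = DMSO wells and -100% = cell-free medium wells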
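Cytotoxicity counter-line: IDH1KD HT-1080, 48 h, CellTiter-Glo. Curves classed by r2, magnitude and activity.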
An asterisk follows results filed as active; i = inactive; u = inconclusive; x = no result shown; ! = repeats disagree; [ ] = dose if it differs, or a comment. This is a sample that favours compounds with a hit; in the whole collection about 6.2% have one here. Calls follow the shape of the dose curve; as a rule, active = well fitted curve in the direction sought with a large enough effect; inconclusive = small, poorly fitted or top-dose-only effect, or another doubt; inactive = no such curve, though single readings can be large; an effect the other way counts as inactive or inconclusive. Potency is read from the fitted curve at half-maximal effect.

SMILES	ATXN2 expr inh	KB-3-1 tox	HT1080-NT tox	KB-V1 cytotox	S2 tox	HT1080 IDH1KD tx
Cc1onc(-c2c(F)cccc2Cl)c1C(=O)OCC(=O)NC(c1ccccc1)c1ccccc1	-15%	i	-24%	6.5µM*	i	u
CCCCCCSc1cc(-c2nc3cnccn3c2NCCCC)ccc1OC	u	i	-11%	i	x	-7%
CCN(CC)C1CCN(C(=O)c2cnn(-c3nccc(-c4ccccc4OC)n3)c2-c2ccco2)C1 (stereo not given)	x	x	x	x	i	x
CCCCNC(=O)c1cc(-c2ccc(F)cc2)on1	28%	18µM*	u	16µM*	i	u
CCOC(=O)CNS(=O)(=O)c1cc(-c2n[nH]c(=O)c3ccccc23)ccc1C	4%	i	1%	i	u	-2%
Cc1c(Cl)cccc1NC(=O)C(CCS(C)(=O)=O)N1Cc2ccccc2C1=O (stereo not given)	x	i	x	i	x	x
O=S(=O)(c1ccc(Cl)cc1)N1c2ccccc2Oc2nc3ccccc3nc21	2%	u	8%	u	i	6%
CC(=O)Nc1cccc(-c2ccnc3c2CC(C)(C(=O)Nc2ccc(Cl)cc2)O3)c1 (stereo not given)	u	2.3µM*	9.2µM*	u	u	4.1µM*
CC(=O)Nc1ccc(C(=O)N2CCCC(c3cc(C(=O)Nc4ccccc4Cl)no3)C2)cc1 (stereo not given)	-23%	i	u	i	i	18%
Cc1cc2c(cc1C)N[C@]1(C[C@H]3CCCC(=O)N4CC[C@@H](C1)[C@@H]34)C(=NC(C)(C)CC(C)(C)C)N2	-16%	u	-15%	21µM*!	u	-11%
CCOc1ccc(-c2cc(NC(=O)c3cccc(Cl)c3)c(C(=O)OC)s2)cc1	x	i	x	i	x	x
CC(=O)c1cc2c(cc1N/C(=N/S(=O)(=O)c1ccc(Cl)cc1)c1ccc(F)cc1)OCO2	-11%	i	x	i	i	x
COc1ccc2c(CNCCc3ccccc3OC)c(C(=O)O)n(Cc3ccc(F)cc3Cl)c2c1	u	21µM*	x	i	u	x
O=C(NC1CCCC1)c1cnn2c(C(F)(F)F)cc(-c3ccco3)nc12	8%	i	3%	5.2µM*	i	u
COc1ccccc1N=C1SC(C(=O)Nc2cccc(Cl)c2Cl)C(N)=C1C(N)=O (stereo not given)	-18%	u	15µM*	3.7µM*	u	u
COc1ccc(-c2sc3cc(OC)ccc3c2-c2ccc(OCCN3CCCCC3)cc2)cc1	22µM*	u	21µM*	u	x	16µM*
Cc1ccc(Cn2ccsc2=NC(=O)CCl)cc1	u	21µM*	1µM*	u	0.79µM*	12µM*
COc1ccc(N(CC(=O)Nc2ccc(C)cc2)S(=O)(=O)c2c(C)noc2C)cc1	x	i	-18%	i	i	-12%
O=C(Nc1nc(-c2ccccn2)cs1)c1ccccc1-n1cnnn1	10µM*	u	u	u	u	u
NNc1nnc2c3cc(F)ccc3n(CCc3ccccc3)c2n1	u	23µM*	u	u	u	u
COc1ccc(Cl)cc1NC(=O)CNc1ccccc1CN(C)C1CCCCC1	x	i	u	u	i	16µM*
Cn1nc(C(=O)Nc2nc(-c3ccccn3)cs2)c2ccccc2c1=O	-29%	i	0%	1.3µM*	i	-11%
Cc1c(NC(=O)c2cc(-c3ccccc3)nc3ccccc23)c(=O)n(-c2ccccc2)n1C	1%	x	1%	x	i	3%
Cc1ccc(-n2nc3c(=O)n(CC(=O)c4ccc(F)cc4)nc(C)c3c2C)cc1	-23%	i	0%	2.9µM*	i	-5%
CCn1c(C)nc2cc(C(=O)NN=C(C)c3ccc(C#N)cc3)ccc21	8%	i	-10%	i	i	-1%
SMILES	ATXN2 expr inh	KB-3-1 tox	HT1080-NT tox	KB-V1 cytotox	S2 tox	HT1080 IDH1KD tx
CCOC(=O)N1CCN(C(=O)CN(c2ccc(Cl)c(C(F)(F)F)c2)S(C)(=O)=O)CC1	0%	i	-2%	23µM*	i	-1%
Nc1nc(N)c2cc(Sc3ccc4ccccc4c3)ccc2n1	u	21µM*	8.2µM*	i	u	5.8µM*
N#C/C(=C\c1ccc(-c2cccc(Cl)c2)o1)C(=O)Nc1cccc(C(F)(F)F)c1	3%	i	x	u	i	x
COc1ccc(C(=O)CC(c2ccccc2)C2C(=O)CCCC2=O)cc1 (stereo not given)	7%	i	0%	i	i	-4%[9.24 µM]
COc1cc(OC)cc(C(=O)N[C@H](C(=O)OCc2cc(=O)oc3cc(C)ccc23)C(C)C)c1	-6%	i	1%	3.7µM*	u	-1%
COc1ccc(OC)c(C(Cc2ccnc3ccccc23)Cc2ccnc3ccccc23)c1	x	i	x	i	x	x
Cc1ccc(C(=O)C2=C(O)C(=O)N(CC3CCCO3)C2c2ccccc2F)o1 (stereo not given)	-2%	i	11%	i	i	18%
COC(=O)c1ccc2c(=O)n(CCCCCC(=O)NCCc3ccccc3)c(=O)[nH]c2c1	x	i	x	i	x	x
Cc1cc(-c2nn3c(-c4ccccc4)nnc3s2)c2ccccc2n1	-15%	u	-2%	1µM*	i	-17%
CN(Cc1ccccc1)S(=O)(=O)c1ccc(NC(=O)C2CCCO2)cc1 (stereo not given)	-13%	i	7%	i	i	4%
C=C[C@@H]1c2ccccc2N(S(=O)(=O)c2ccc(C)cc2)[C@H](c2ccc(OC(C)=O)cc2)C1(C#N)C#N	u	18µM*!	u	u	u	u
Cc1ccc(C(=O)O/N=C/c2c(N3CCOCC3)n(C)c3ccccc23)cc1	u	u	4µM*	u	u	3.5µM*
Cc1ccc(NC(=O)C(=O)Nc2ccc(C)cn2)nc1	15%	i	u	i	i	4%
Cc1cc(NC2=CC(=O)C(=O)c3ccccc32)no1	-36%	u	u	18µM*	u	u
O=[N+]([O-])c1ccc(NC(=S)NCc2ccncc2)cc1	-36%	i	-21%	u	i	-6%
Nc1ccc(-c2cc3ccccc3[nH]2)cc1	x	u	x	i	x	x
O=C(Cc1ccccc1)Nc1ccc(NC(=O)c2cccs2)cc1Cl	3%	i	-2%	i	i	0%
Cc1nc([N+](=O)[O-])c(Br)n1CC(=O)c1ccc(Br)cc1	-19%	u	21µM*	u	u	u
COc1ccc(N2CCN(C(=O)C3CCN(S(=O)(=O)c4cccc5nonc45)CC3)CC2)cc1	-3%	i	x	i	i	x
COc1cc([N+](=O)[O-])c2ncsc2c1	-11%	i	16%	i	i	22%
